Reference: PubChem BioAssay (NCI)
Compounds without any hit were thinned out: in the full panel of roughly 79,000, 15% have a hit. Calls of active or inactive are those of the source. Cut-off read from the data, not from the text of the source: active = growth inhibition above about 70%; inactive = the rest.

Assays:
[1] = NCI Yeast Anticancer Drug Screen. Data for the rad50 strain (AID 155);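 note: 0% = growth of vehicle-only cultures of the same strain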; details: S. cerevisiae rad50 strain growth inhibition, active compounds read high
Method in brief: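 A DNA repair-deficient yeast mutant serves as the test organism; compound-induced growth inhibition is calculated against vehicle-treated cells.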

[2] = NCI Yeast Anticancer Drug Screen. Data for the mec2-1 strain (AID 157); details: S. cerevisiae mec2-1 strain, active compounds read high
Method in brief: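 Each compound was tested on mec2-1 yeast, a strain altered in DNA damage repair or cell cycle control. Growth inhibition is reported relative to vehicle.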

[3] = NCI Yeast Anticancer Drug Screen. Data for the sgs1 mgt1 strain (AID 161);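 note: 0% = growth of cultures given vehicle only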; details: S. cerevisiae sgs1 mgt1 strain, active compounds read high
Method in brief: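 Read-out: growth inhibition vs vehicle controls. Cells: mutant yeast strain deficient in DNA damage repair.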

[4] = NCI Yeast Anticancer Drug Screen. Data for the cln2 rad14 strain (AID 165);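 note: 0% = growth equal to vehicle treated cultures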; details: S. cerevisiae cln2 rad14 strain, active compounds read high
Method in brief: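 Test compounds were added to cln2 rad14 yeast cultures; inhibition of growth was then determined by comparison with vehicle treatment.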

[5] = NCI Yeast Anticancer Drug Screen. Data for the bub3 strain (AID 167); details: S. cerevisiae bub3 mutant strain, active compounds read high
Method in brief: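 Inhibition values come from growth of compound-treated mutant yeast normalised to vehicle-treated controls.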

[6] = NCI Yeast Anticancer Drug Screen. Data for the mlh1 rad18 strain (AID 175); details: S. cerevisiae mlh1 rad18 strain growth inhibition, active compounds read high
Method in brief: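 Inhibition values reflect reduced growth of mutant yeast versus vehicle-treated controls following compound exposure; the mutations affect DNA damage repair.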

[7] = at 5.0 µM (retest, dose inferred, filed as 0.5)
[8] = at 50.0 µM (retest, dose inferred, filed as 5.0)

Measured: growth inhibition

CN1CN(c2ccccc2)C2(CCN(C3Nc4ccccc4O3)CC2)C1=O (stereo not drawn)
inactive: [1]; [7] 7% | [1]; [8] 33% | [1]; at 50.0 µM 40% | [2]; [7] 2% | [2]; [8] 26% | [2]; at 50.0 µM 44.5% | [3]; [7] -1% | [3]; [8] 30% | [3]; at 50.0 µM 58.5% | [4]; [7] 31% | [4]; [8] 42% | [4]; at 50.0 µM 35% | [5]; [7] -16% | [5]; [8] -4% | [5]; at 50.0 µM 50.8% | [6]; [7] 10% | [6]; [8] 57% | [6]; at 50.0 µM 45.6%

CC12CCC(O)CC1CCC1C2CCC2(C)C(C(=O)CC(O)C(F)(F)F)CCC12 (stereo not drawn)
inactive: [1]; [7] 4% | [1]; [8] 62% | [2]; [7] 8% | [2]; [8] 43% | [2]; at 50.0 µM 65.8% | [3]; [7] -9% | [3]; [8] 62% | [3]; at 50.0 µM 67.5% | [4]; [7] -7% | [4]; [8] 66% | [5]; [7] -15% | [5]; [8] 57% | [6]; [7] 0% | [6]; [8] 63%
active: [1]; at 50.0 µM 84.5% | [4]; at 50.0 µM 71.2% | [5]; at 50.0 µM 84% | [6]; at 50.0 µM 85.7%

O=C(O)/C=C\c1c[nH]c2ccccc12
active: [1]; [8] 97% | [1]; at 50.0 µM 75.8% | [2]; [8] 89% | [3]; [8] 87% | [4]; [8] 89% | [5]; [8] 95% | [6]; [8] 97%
inactive: [1]; [7] 10% | [2]; [7] -2% | [2]; at 50.0 µM 38.3% | [3]; [7] 2% | [3]; at 50.0 µM 60.2% | [4]; [7] -6% | [4]; at 50.0 µM 1.45% | [5]; [7] -2% | [5]; at 50.0 µM 50.8% | [6]; [7] -17% | [6]; at 50.0 µM 42.4%

CC(=O)Oc1cccc2c1CC(C[Se]c1ccccc1)C(=O)O2 (stereo not drawn)
active: [3]; at 50.0 µM 70.2% | [6]; at 50.0 µM 74.2%
inactive: [1]; [7] 11% | [1]; [8] 40% | [1]; at 50.0 µM 69.9% | [2]; [7] 8% | [2]; [8] 35% | [2]; at 50.0 µM 35.5% | [3]; [7] 11% | [3]; [8] 57% | [4]; [7] 3% | [4]; [8] 23% | [4]; at 50.0 µM 25.4% | [5]; [7] -7% | [5]; [8] 38% | [5]; at 50.0 µM 35% | [6]; [7] 11% | [6]; [8] 66%

CN(C)C(=S)[S][Sb]([c]1ccccc1)[c]1ccccc1
inactive: [4]; at 50.0 µM 57.1%
active: [1]; [7] 97% | [1]; [8] 99% | [1]; at 50.0 µM 70.6% | [2]; [7] 99% | [2]; [8] 99% | [2]; at 50.0 µM 83.5% | [3]; [7] 93% | [3]; [8] 99% | [3]; at 50.0 µM 90.3% | [4]; [7] 89% | [4]; [8] 97% | [5]; [7] 98% | [5]; [8] 75% | [5]; at 50.0 µM 98.3% | [6]; [7] 99% | [6]; [8] 99% | [6]; at 50.0 µM 90.5%

COc1cc(Br)cc(/C=C(\C)[N+](=O)[O-])c1O
inactive: [1]; [7] 11% | [2]; [7] 7% | [3]; [7] 18% | [4]; [7] -5% | [5]; [7] -1% | [6]; [7] 9%
active: [1]; [8] 96% | [1]; at 50.0 µM 99.5% | [2]; [8] 95% | [2]; at 50.0 µM 99.8% | [3]; [8] 97% | [3]; at 50.0 µM 99.8% | [4]; [8] 94% | [4]; at 50.0 µM 99.5% | [5]; [8] 97% | [5]; at 50.0 µM 99.7% | [6]; [8] 97% | [6]; at 50.0 µM 99.7%
